Only some compounds are listed: those with a hit (about 6.9% of all), similar ones and a draw of the others.
BAZ2B block – BAZ2B (human) inhibition | Q9UIF8 | AlphaScreen BAZ2B-H3K14Ac peptide displacement | Potency, µM (titrated, usually from 114 µM), inactives show at the highest dose activity change, negative = inhibition, usual class: inhibitors | 4.4% of 360,000 active; also: % is scaled to controls: 0 for no effect and ±100 for the full control effect; nearly all actives have a fitted effect of over 60% in size
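Compounds, titrated to a top concentration of 110 uM, were incubated 30 min at room temperature with preformed BAZ2B/acetyl-K14 H3 peptide complex (50 nM each). Proximity signal was measured by AlphaScreen after 20 min with beads.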
PLK1 PBD block – PLK1 (human) polo-box domain binding inhibition; 2.8% of 360,000 active; AID 720504; Plk1 PBD binding of FITC phosphopeptide, fluorescence polarization; Potency, µM, for the others: max response, negative = inhibition, usual class: inhibitors; also: series mostly up to about 57 µM; % is scaled to controls: 0 for no effect and ±100 for the full control effect; nearly all actives have a fitted effect of over 65% in size
L3MBTL1 inh – blocks human L3MBTL1; Q9Y468; AlphaScreen L3MBTL1–H3K9me1 peptide binding; Potency, µM (highest dose often 57.1 µM), inactives show at the top dose activity, negative = inhibition, usual class: inhibitors; 0.66% of 230,000 active; AID 485360; also: % is scaled to controls: 0 for no effect and ±100 for the full control effect; nearly all actives have a fitted effect of over 60% in size
Target sequence (Q9Y468 whole entry, looked up): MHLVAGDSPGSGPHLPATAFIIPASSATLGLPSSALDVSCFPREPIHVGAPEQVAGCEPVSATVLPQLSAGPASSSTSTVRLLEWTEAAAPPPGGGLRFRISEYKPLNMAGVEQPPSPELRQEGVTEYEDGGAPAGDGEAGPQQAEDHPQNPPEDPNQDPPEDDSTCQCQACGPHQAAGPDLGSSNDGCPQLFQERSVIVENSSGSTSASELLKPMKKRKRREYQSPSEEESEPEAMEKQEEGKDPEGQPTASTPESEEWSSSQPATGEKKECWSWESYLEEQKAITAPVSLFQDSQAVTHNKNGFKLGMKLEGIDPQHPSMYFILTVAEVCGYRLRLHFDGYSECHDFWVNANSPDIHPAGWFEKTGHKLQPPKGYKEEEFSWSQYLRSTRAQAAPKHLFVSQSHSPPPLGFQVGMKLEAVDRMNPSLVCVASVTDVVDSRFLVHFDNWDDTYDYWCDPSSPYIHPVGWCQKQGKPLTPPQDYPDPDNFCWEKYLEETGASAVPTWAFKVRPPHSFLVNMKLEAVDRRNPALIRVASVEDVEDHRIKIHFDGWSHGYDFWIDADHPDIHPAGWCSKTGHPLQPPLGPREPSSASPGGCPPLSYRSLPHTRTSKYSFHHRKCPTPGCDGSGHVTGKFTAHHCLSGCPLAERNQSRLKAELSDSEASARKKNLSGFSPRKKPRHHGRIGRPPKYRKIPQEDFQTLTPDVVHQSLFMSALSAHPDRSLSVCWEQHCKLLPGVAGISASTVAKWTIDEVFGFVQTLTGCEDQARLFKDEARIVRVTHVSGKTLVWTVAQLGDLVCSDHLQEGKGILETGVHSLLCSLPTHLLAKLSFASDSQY
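L3MBTL1 50 nM + b-AHA-H3(1-15)K9me1 75 nM, 30 min RT; compound added, 30 min RT; streptavidin donor/Ni-chelate acceptor beads 10 ug/mL each final, 30 min RT dark; AlphaScreen read.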
VDR inh – vitamin D3 receptor (human) inhibition | P11473 | VDR-SRC2-3 peptide fluorescence polarization, 2 h | Potency, µM, for inactives: max response, negative = inhibition, hits mostly inhibitors | 0.93% of 400,000 active | AID 504847; also: % is scaled to controls: 0 for no effect and ±100 for the full control effect
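Compounds are added to VDR with labelled SRC2-3 coactivator peptide and held 2 h at room temperature. Inhibition of the VDR–peptide interaction is then read as a change in fluorescence polarization.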
JMJD2A Tudor inh – blocks the human JMJD2A Tudor domain; AlphaScreen JMJD2A-Tudor / H3K4me3 peptide binding; Potency, µM (highest dose often 114 µM), for the others: at the highest dose activity change, negative = inhibition, usual class: inhibitors; 4.4% of 390,000 active; AID 504339; also: % is scaled to controls: 0 for no effect and ±100 for the full control effect; nearly all actives have a fitted effect of over 50% in size
HP1b chromo inh – HP1-beta chromodomain-methylated histone interaction inhibition | Potency, µM (series often up to 114 µM), without a hit: at the top dose activity change, negative = inhibition, hits mostly inhibitors | 0.56% of 390,000 active | AlphaScreen HP1-beta / biotin-H3K9me3 peptide binding | AID 540317; also: nearly all actives have a fitted effect of over 70% in size
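HP1-beta protein (50 nM final) preincubated 30 min at room temperature with biotinylated H3(1-18)K9me3 peptide (50 nM) in PBS pH 7.4, 0.01% Tween-20, then compound added for 30 min. AlphaScreen streptavidin donor/nickel chelate acceptor beads (10 ug/mL final), 30 min dark, luminescence read.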
An asterisk follows results filed as active; u = inconclusive; x = no result shown; [ ] = dose if it differs, or a comment. Calls follow the shape of the dose curve; as a rule, active = well fitted curve in the direction sought with a large enough effect; inconclusive = small, poorly fitted or top-dose-only effect, or another doubt; inactive = no such curve, though single readings can be large; an effect the other way counts as inactive or inconclusive. Potency is read from the fitted curve at half-maximal effect.

SMILES	BAZ2B block	PLK1 PBD block	L3MBTL1 inh	VDR inh	JMJD2A Tudor inh	HP1b chromo inh
CCCCNC(=O)C1CCN(Cc2ccc(OCc3ccccc3)c(OC)c2)CC1	u	-4.6%	0.4%	-1.8%	22.4µM*	-21.0%
CCC(=O)Nc1cc(=O)[nH]c2nc(-c3ccc(Cl)cc3)nn12	-16.0%	21.2µM*	x	u	-22.8%[11.4 µM]	-2.0%
Cc1ccccc1C(=O)Nc1ccc(NC(=O)c2cccs2)cc1	-4.4%	x	x	-2.9%	-19.3%	26.0%
CCNC(=O)/C(C#N)=C/c1c(N2CCN(c3ccc(OC)cc3)CC2)nc2c(C)cccn2c1=O	35.5µM*	23.8µM*	x	u	20µM*	u
CC1=C(O)C(=O)C(C2=C(O)C(=O)C(C)=C(O)C2=O)=C(O)C1=O	x	-6.0%	x	-18.0%	0.708µM*	u
O=C(NCCCc1nc2ccccc2n1Cc1cccc(Cl)c1)c1ccco1	-13.6%	x	x	6.4%	-19.4%	23.5%
Oc1ccc(C[C@@H]2CNCCN2CC2CCCCC2)cc1	-1.5%	-15.0%	1.8%	-20.9%	-24.3%	29.1%
COc1cc(/C=C(\C#N)C(=O)N2CCOCC2)cc(Br)c1O	-20.8%	21.2µM*	-6.7%	7.5%	-8.5%	14.6%
O=[N+]([O-])c1cnccc1Nc1cccc(F)c1	u	-1.3%	-1.8%	5.1%	-30.0%	2.7%
O=C(O)c1ccc(N2C(=O)/C(=C/c3ccc(-c4ccc([N+](=O)[O-])cc4)o3)C=C2c2ccccc2)cc1	11.2µM*	11.9µM*	-26.3%	u	7.94µM*	14.1µM*
CCOC(=O)C1=C(C)NC2=C(C(=O)c3ccccc32)C1c1ccc(O)cc1 (centres undefined)	u	-1.4%	-12.3%	-9.7%	u	-23.8%
COc1cc([N+](=O)[O-])cc(/C=N/NC(=O)CC#N)c1O	8.91µM*	x	x	x	x	x
CC1CN(c2c(F)c(N)c3c(=O)c(C(=O)O)cn(C4CC4)c3c2F)CC(C)N1 (centres undefined)	x	x	x	6.8%	x	x
CC1=C([N+](=O)[O-])C(c2cccc(Br)c2)C2=C(N1)c1ccccc1C2=O (centres undefined)	14.1µM*	-7.3%	x	-16.0%	15.8µM*	u
Cn1c(/N=C/c2cccs2)nc2ccccc21	-12.1%	-3.3%	1.7%	-14.7%	-22.6%	-4.7%
N#C/C(=C\c1cccs1)C(=O)NCC1CCCO1 (centres undefined)	u	-11.6%	-6.4%	3.7%	-11.1%	53.6%
CN(CC(=O)Nc1ccc(N2CCOCC2)cc1)C(=O)CCNC(=O)c1ccc(Br)cc1	-13.1%	-12.0%	-4.2%	-3.2%	-13.1%	3.4%
O=C(NCCS(=O)(=O)NCc1cccnc1)c1ccccc1	8.9%	-3.3%	-0.7%	6.9%	-17.8%	14.8%
CC(=NNC(=S)N1CC2CCC(CC2)C1)c1cnccn1	x	-24.0%	x	-23.3%	11.2µM*	u
Cc1ccc(NC(=O)CSc2ccc(C(N)=O)cc2[N+](=O)[O-])cc1C	-14.8%	2.99µM*	-4.0%[11.4 µM]	22.4µM*	14.1µM*	6.0%
Cc1ccc2nc(-c3ccc(C)o3)c(Nc3ccc(Cl)cc3)n2c1	x	x	x	u	-22.4%	38.8%
COc1ccc(-c2ccc(=O)n(CC(=O)Nc3ccc(N(C)C)cc3)n2)cc1	31.6µM*	x	x	15.8%	56.2µM*	u
COc1ccc(OCCCC(=O)OC(C)C(=O)Nc2cccc(C(C)=O)c2)cc1 (centres undefined)	-5.6%	-12.1%	x	-2.5%	-15.1%	0.7%
O=C(Cn1c(/C=C/c2ccccc2)nc2ccccc21)Nc1ccc(F)cc1	-3.4%	18.9µM*	4.5%	u	50.1µM*	16.3%
Cc1ccc(N2CCN(C(=O)c3cc(-c4ccc(F)cc4)[nH]c3C)CC2C)cc1 (centres undefined)	44.7µM*	5.6%	x	-5.3%	u	u
SMILES	BAZ2B block	PLK1 PBD block	L3MBTL1 inh	VDR inh	JMJD2A Tudor inh	HP1b chromo inh
CC(C)OC(=O)c1cc2c(ccn2-c2ccc(F)cc2)n1CC(=O)N1CCN(C(=O)c2ccco2)CC1	5.3%	-5.6%	x	u	-17.7%	20.2%
Cc1noc(/C=C/N(C)C)c1S(=O)(=O)N1CCCC(C(=O)Nc2ccc(F)cc2F)C1 (centres undefined)	-17.4%	-9.3%	x	-2.5%	-7.6%	21.0%
Cc1ccc(CN2CCC(CNS(=O)(=O)c3ccc(-c4ccc(=O)[nH]n4)s3)CC2)cc1	-16.3%	29.9µM*	x	u	u	24.8%
Cc1cccc(OC(=O)c2snnc2C)c1	17.2%	x	x	13.6%	14.6%	44.5%
CN(C)c1ccc(O)c2c1C[C@H]1C[C@H]3[C@@H](N(C)C)C(=O)C(C(N)=O)=C(O)[C@]3(O)C(=O)C1=C2O	x	x	x	16.4%	x	x
COc1ccc(S(=O)(=O)N2CCC3(CC2)OCCN3S(=O)(=O)c2cccs2)cc1OC	-14.9%	-2.4%	-0.9%	11.8%	-5.5%	21.0%
COc1ccccc1/C=C/C(C)=O	5.8%	-0.1%	-4.5%	6.4%	-6.3%	8.8%
O=C(COC(=O)CCc1nc2ccccc2c(=O)[nH]1)Nc1ccc(Cl)cn1	14.0%	15µM*	-29.6%	u	-23.5%[11.4 µM]	-16.5%
CCOC(=O)/C(C#N)=C/c1c(N2CCN(c3ccc(OC)cc3)CC2)nc2c(C)cccn2c1=O	8.91µM*	6.7%	x	-1.4%	u	u
CN1c2ccsc2C(O)=C(C(=S)Nc2ccccc2)S1(=O)=O	u	21.2µM*	x	u	u	-0.9%
CC(=Nc1ccccc1)c1sc2ccccc2c1O	u	-14.7%	22.3%	-3.3%	56.2µM*	-14.6%
COc1ccc(C(=O)CCS(=O)(=O)c2ccc(C)cc2)cc1	7.3%	10.6µM*	x	u	2.1%	58.9%
COc1ccc(CN2CCN(Cc3c[nH]c4ccccc34)CC2)cc1	20µM*	-12.5%	x	8.4%	0.794µM*	35.5µM*
C/C(=N\NC(N)=S)c1ccc2c(c1)OCCO2	-3.3%	-3.8%	-0.7%	-8.2%	-15.2%	9.2%
NC(=O)CNc1n[nH]c(=S)[nH]c1=O	-5.5%	-10.7%	27.2%	-10.6%	20µM*	-4.2%
COc1ccc(Nc2nc(-c3sc(C)nc3C)cs2)cc1	50.1µM*	-8.7%	-9.9%	-0.4%	u	u
CCN(CC)c1ccc(/C=N/NC(=O)c2c(Cl)cnn2C)c(O)c1	79.4µM*	3.4%	u	-16.9%	-33.2%	43.2%
CCc1cc2c(SCC(=O)c3ccc(C)cc3)ncnc2s1	10.9%	29.9µM*	0.9%	7.8%	-9.2%[11.4 µM]	-1.8%
Cc1sc2ccccc2[n+]1CCC(C)S(=O)(=O)[O-] (centres undefined)	-9.5%	u	-1.1%	u	-17.1%	62.9%
OCCNCCOc1ccccc1F	0.4%	-0.9%	9.1%	19.0%	-7.2%	33.5%
CCN(C(=O)C1CCN(c2ncnc3c2nc2n3CCCCC2)CC1)c1cccc(Cl)c1	-15.4%	x	x	9.2%	-11.2%	27.2%
C=C(C)C(=O)Nc1cccc(C2=NOC3(C2)C[C@@H](C(N)=O)N(C(=O)c2cc([N+](=O)[O-])cc([N+](=O)[O-])c2C)C3)c1 (some centres undefined)	28.2µM*	u	x	-14.2%	17.8µM*	6.31µM*
Nc1cccc2c1C(=O)N(C(=O)c1cccc(S(=O)(=O)N3CCCCCC3)c1)C2=O	7.8%	3.16µM*	x	u	8.8%	61.7%
CC(C)C[C@@H](CN)NC(=O)c1nc[nH]c1C(=O)N[C@@H](C)C(=O)CNC[C@H](C)NC(=O)c1nc[nH]c1C(=O)N[C@@H](CC(=O)O)C(=O)O	x	u	x	u	56.2µM*	44.5%
CC(=O)c1cccc(OCC(O)CN2CCN(C(=O)c3ccco3)CC2)c1 (centres undefined)	70.8µM*	1.7%	x	-2.4%	1.41µM*	u
O=C(O)Cn1ccc2ccccc21	-14.9%	-7.4%	x	-2.4%	-16.4%	32.5%
